Active and inactive are the calls of the source. Rule for the calls: active = hit-call score of the fitted dose curve at least 0.9, where 1 is the maximum; inactive = score below 0.9.

Experiment [1] can be described thus: ATG_GLI_CIS: Attagene CIS-FACTORIAL HepG2 Assay for human Zinc Finger Protein GLI1 (AID 2282945). The settings on record: HepG2, Attagene cis-factorial reporter mRNA, GLI element; actives raise or lower the signal. The method, boiled down: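 HepG2 cells transiently transfected with cis-promoter multiplexed reporter units report endogenous transcription factor activity. After 24 h chemical exposure, reporter mRNA was quantified by RT-PCR, 6-FAM labelling, HpaI digestion and capillary electrophoresis, with bidirectional fitting against DMSO.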

For experiment [2], the target named is Bile acid receptor (Homo sapiens) (UniProt Q96RI1). As to the kind of experiment: ATG_IR1_CIS: Attagene CIS-FACTORIAL HepG2 Assay for human Nuclear Receptor Subfamily 1 Group H Member 4 (NR1H4), IR1 submotif (AID 2282946). The note with it: IR1 reporter transcription, actives raise or lower the signal. The procedure, abridged:
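Transient MRTU transfection, HepG2; 24 h dosing; RNA → RT-PCR → 6-FAM primer extension → HpaI digest → capillary electrophoresis fluorescence. Gain/loss of signal fitted relative to DMSO.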

Experiment [3] is described as follows: ATG_GRE_CIS: Attagene CIS-FACTORIAL HepG2 Assay for human Glucocorticoid Response Elements (GRE) (AID 2282947). The note with it: HepG2 GRE cis-reporter, Attagene multiplex mRNA; actives raise or lower the signal. The procedure, abridged:
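HepG2 cells transiently transfected with multiple cis-promoter reporter units measure endogenous TF activity; 24 h compound exposure. Reporter mRNA quantified by RT-PCR, FAM labelling, HpaI digestion and capillary electrophoresis; bidirectional fit vs DMSO baseline.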

Experiment [4] can be described thus: ATG_ISRE_CIS: Attagene CIS-FACTORIAL HepG2 Assay for human Interferon Regulatory Factor 1 (IRF1) binding to an Interferon-Stimulated Response Element (ISRE) (AID 2282948). The note with it: HepG2 ISRE cis-reporter (Attagene), mRNA transcription readout; actives raise or lower the signal. The method, boiled down:
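Transiently transfected HepG2 cells carrying cis-element reporter units, dosed 24 hours. Reporter mRNA quantified by RT-PCR, fluorescent primer extension, HpaI digestion and capillary electrophoresis. Bidirectional fitting relative to DMSO.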

The nature of experiment [5]: ATG_M_32_CIS: Attagene CIS-FACTORIAL HepG2 Assay for M32 Transcription Factor (Internal Marker) (AID 2282949).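 Note: background control marker of the multiplexed CIS panel rather than a real target.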 The note with it: HepG2 Attagene cis-factorial M32 reporter, mRNA; actives raise or lower the signal. The method, boiled down: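 Internal background marker read-out: RT-PCR/capillary electrophoresis fluorescence of reporter transcripts from transiently transfected HepG2 cells after 24 h chemical exposure. Activity fitted bidirectionally relative to DMSO negative control.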

Experiment [6] in a line: ATG_M_06_CIS: Attagene CIS-FACTORIAL HepG2 Assay for M06 Transcription Factor (Internal Marker) (AID 2282950). The settings on record: HepG2 Attagene CIS-FACTORIAL M06 internal marker reporter; actives raise or lower the signal. The procedure, abridged: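 Fluorescence-labelled RT-PCR products from cis-promoter reporter units, cut with HpaI and resolved by capillary electrophoresis, give the signal. Cells are human HepG2, dosed for 24 h. Serves as background control, fitted relative to DMSO.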

Experiment [7] addresses Hypoxia-inducible factor 1-alpha (Homo sapiens) (UniProt Q16665). As to the kind of experiment: ATG_HIF1a_CIS: Attagene CIS-FACTORIAL HepG2 Assay for human Hypoxia Inducible Factor 1 (HIF1A) (AID 2282951). The settings on record: HepG2 Attagene cis-factorial HIF1a reporter transcription; actives raise or lower the signal. The procedure, abridged:
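Transient MRTU transfection of human HepG2 liver cells, 24 h compound treatment, then total RNA isolation, oligo(dT) reverse transcription, PCR amplification, fluorescent labelling and capillary electrophoresis of reporter fragments. Gain or loss relative to DMSO.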

Experiment [8] deals with Hepatocyte nuclear factor 6 (Homo sapiens) (UniProt Q9UBC0). As to the kind of experiment: ATG_HNF6_CIS: Attagene CIS-FACTORIAL HepG2 Assay for human Hepatocyte Nuclear Factor 6 (HNF6) (AID 2282952). The settings on record: HepG2 Attagene cis-factorial HNF6 reporter transcription; actives raise or lower the signal. The procedure, abridged:
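HepG2 cells transiently transfected with cis-element-driven multiplexed reporter units measuring endogenous transcription factor activity. After 24 h exposure, reporter mRNA quantified by RT-PCR, FAM-labelled fragments and capillary electrophoresis; bidirectional fitting versus DMSO.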

Experiment [9] deals with Heat shock factor protein 1 (Homo sapiens) (UniProt Q00613). As to the kind of experiment: ATG_HSE_CIS: Attagene CIS-FACTORIAL HepG2 Assay for human Heat Shock Transcription Factor 1 (HSE) (AID 2282953). The settings on record: HepG2 HSE cis-reporter, Attagene RNA transcription; actives raise or lower the signal. The procedure, abridged:
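After a 24 h incubation with test chemical, transfected HepG2 cells were harvested for RNA; reporter transcripts were measured by RT-PCR and capillary electrophoresis. Values reflect gain or loss of signal relative to DMSO.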

The nature of experiment [10]: ATG_MRE_CIS: Attagene CIS-FACTORIAL HepG2 Assay for human Metal Responsive Element (MRE) (AID 2282954). The settings on record: HepG2 MRE cis-reporter transcription, Attagene multiplex; actives raise or lower the signal. The procedure, abridged: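 HepG2 cells transiently transfected with multiple cis-element reporter units measure endogenous MTF1-driven transcription. After 24 h compound exposure, reporter mRNA is quantified by RT-PCR with 6-FAM labelling, HpaI digestion and capillary electrophoresis; bidirectional fits versus DMSO.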

In experiment [11] the target is Paired box protein Pax-6 (Homo sapiens) (UniProt P26367). Put plainly: ATG_Pax6_CIS: Attagene CIS-FACTORIAL HepG2 Assay for human Paired Box 6 (PAX6) (AID 2282956). The note with it: HepG2 CIS-FACTORIAL PAX6 reporter transcription, RNA readout; actives raise or lower the signal. The method, boiled down: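 HepG2 cells transiently transfected with cis-promoter-driven multiplexed reporter units sensing endogenous transcription factor activity; 24 h chemical exposure. Reporter mRNA quantified by RT-PCR, 6-FAM labelling, HpaI digestion and capillary electrophoresis; bidirectional fit versus DMSO baseline.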

Experiment [12] in a line: ATG_PXRE_CIS: Attagene CIS-FACTORIAL HepG2 Assay for human Pregnane X Receptor Element (PXRE) (AID 2282957). The settings on record: HepG2 Attagene CIS-FACTORIAL PXRE reporter, mRNA; actives raise or lower the signal. The procedure, abridged:
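HepG2 cells transiently transfected with cis-element-driven multiplexed reporter units; after 24 h chemical exposure, reporter mRNA measured by RT-PCR, 6-FAM labelling, HpaI digestion and capillary electrophoresis. Bidirectional fitting relative to DMSO.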

Experiment [13] is described as follows: ATG_PPRE_CIS: Attagene CIS-FACTORIAL HepG2 Assay for human Peroxisome Proliferator-activated Response Element (PPRE) (AID 2282958). The note with it: HepG2 PPRE cis-element reporter, Attagene transcription factor profiling; actives raise or lower the signal. The method, boiled down:
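HepG2, transient MRTU transfection (cis promoter elements, endogenous TFs). 24 h dosing. RNA → oligo(dT) RT → PCR → 6-FAM primer extension → HpaI digest → CE. Bidirectional fit vs DMSO.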

Experiment [14] is described as follows: ATG_RORE_CIS: Attagene CIS-FACTORIAL HepG2 Assay for human RAR-related Orphan Receptor Element (RORE) (AID 2282959). The settings on record: HepG2 Attagene cis-factorial RORE reporter, mRNA; actives raise or lower the signal. The method, boiled down:
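Transient MRTU transfection of human HepG2 liver cells (FuGene 6); 24 h compound exposure; TriZol RNA, oligo(dT) RT, PCR, FAM labeling, HpaI cut, CE fragment analysis. DMSO = negative control/baseline.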

The nature of experiment [15]: ATG_Sox_CIS: Attagene CIS-FACTORIAL HepG2 Assay for human SRY-box transcription factor (SOX) (AID 2282960). The note with it: HepG2 Attagene cis-factorial SOX reporter, mRNA; actives raise or lower the signal. The method, boiled down: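 Endogenous factor activity in human liver HepG2 cells carrying transfected cis-regulated reporter units. RNA taken 24 h post-dose, reverse-transcribed, PCR-amplified and sized by capillary electrophoresis. Gain or loss of signal fitted relative to DMSO.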

Experiment [16] has as its target Transcription factor Sp1 (Homo sapiens) (UniProt P08047). As to the kind of experiment: ATG_Sp1_CIS: Attagene CIS-FACTORIAL HepG2 Assay for human Specificity Protein 1 (Sp1) (AID 2282961). The settings on record: HepG2 Sp1 cis-reporter transcription, actives raise or lower the signal. The procedure, abridged: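 Transient MRTU-transfected HepG2, 24 h compound exposure. Total RNA → oligo(dT) RT → PCR of reporter → 6-FAM primer extension → HpaI digest → CE. Endpoint fitted both directions vs DMSO.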

Experiment [17] can be described thus: ATG_SREBP_CIS: Attagene CIS-FACTORIAL HepG2 Assay for human Sterol Regulatory Element Binding (SREBP) (AID 2282962). The note with it: HepG2 Attagene cis-factorial SREBP reporter, mRNA; actives raise or lower the signal. The method, boiled down: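 HepG2 cells transiently transfected with multiplexed cis-promoter reporter units sensing endogenous transcription factors; reporter mRNA measured 24 h after dosing by RT-PCR, 6-FAM labeling, HpaI digestion and capillary electrophoresis. Bidirectional fit versus DMSO.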

Experiment [18] addresses Signal transducer and activator of transcription 3 (Homo sapiens) (UniProt P40763). Put plainly: ATG_STAT3_CIS: Attagene CIS-FACTORIAL HepG2 Assay for human Signal Transducer and Activator of Transcription 3 (STAT3) (AID 2282963). The settings on record: HepG2, Attagene cis-factorial STAT3 reporter transcription; actives raise or lower the signal. The method, boiled down:
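HepG2 cells transiently transfected with cis-element-driven multiple reporter transcription units; after 24 h chemical exposure, reporter mRNA measured by RT-PCR, 6-FAM primer-extension labelling, HpaI digestion and capillary electrophoresis. Bidirectional fitting versus DMSO baseline.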

A short description of experiment [19]: ATG_TA_CIS: Attagene CIS-FACTORIAL HepG2 Assay for human TA Basal Promoter (AID 2282964). The settings on record: HepG2 Attagene CIS-factorial TA basal promoter reporter; actives raise or lower the signal. The method, boiled down: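 Multiplexed mRNA reporter assay, HepG2, 24 h. Reporter cDNA amplified, 6-FAM primer-extended, HpaI-cut, CE-sized; DMSO = negative control and baseline.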

A short description of experiment [20]: ATG_PBREM_CIS: Attagene CIS-FACTORIAL HepG2 Assay for human Phenobarbital-responsive Enhancer Module (PBREM) (AID 2282955). The note with it: HepG2 PBREM cis-reporter, Attagene multiplexed transcription; actives raise or lower the signal. The method, boiled down:
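Endogenous transcription factors in human liver HepG2 cells drive a PBREM cis-element reporter, whose transcript level after 24 h treatment is quantified by RT-PCR with capillary electrophoresis; activity fitted in both directions against DMSO.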

Sequence of Hypoxia-inducible factor 1-alpha (Homo sapiens) (Q16665 whole entry, looked up, the tested form may be a part): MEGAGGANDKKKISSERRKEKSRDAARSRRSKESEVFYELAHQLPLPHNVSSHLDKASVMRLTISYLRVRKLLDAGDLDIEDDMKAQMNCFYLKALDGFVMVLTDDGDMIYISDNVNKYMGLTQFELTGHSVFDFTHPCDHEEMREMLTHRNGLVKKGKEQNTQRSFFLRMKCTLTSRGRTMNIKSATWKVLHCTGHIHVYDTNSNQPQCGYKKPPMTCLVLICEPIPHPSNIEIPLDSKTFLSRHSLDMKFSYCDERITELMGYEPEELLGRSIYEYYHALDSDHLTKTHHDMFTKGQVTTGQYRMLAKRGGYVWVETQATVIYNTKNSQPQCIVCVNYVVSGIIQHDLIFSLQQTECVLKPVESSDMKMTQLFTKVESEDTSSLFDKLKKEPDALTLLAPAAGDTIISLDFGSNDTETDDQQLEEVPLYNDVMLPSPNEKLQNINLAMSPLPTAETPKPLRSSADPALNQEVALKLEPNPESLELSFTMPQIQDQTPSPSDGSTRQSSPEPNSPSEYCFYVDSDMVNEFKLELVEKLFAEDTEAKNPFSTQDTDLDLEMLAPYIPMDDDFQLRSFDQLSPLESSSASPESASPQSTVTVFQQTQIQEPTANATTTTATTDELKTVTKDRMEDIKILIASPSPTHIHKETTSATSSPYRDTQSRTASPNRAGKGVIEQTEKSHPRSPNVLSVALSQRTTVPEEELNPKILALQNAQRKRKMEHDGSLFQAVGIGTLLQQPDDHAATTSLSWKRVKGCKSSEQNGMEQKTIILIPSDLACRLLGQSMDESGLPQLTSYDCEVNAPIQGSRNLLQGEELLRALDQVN
Sequence of Heat shock factor protein 1 (Homo sapiens) (Q00613 whole entry, looked up): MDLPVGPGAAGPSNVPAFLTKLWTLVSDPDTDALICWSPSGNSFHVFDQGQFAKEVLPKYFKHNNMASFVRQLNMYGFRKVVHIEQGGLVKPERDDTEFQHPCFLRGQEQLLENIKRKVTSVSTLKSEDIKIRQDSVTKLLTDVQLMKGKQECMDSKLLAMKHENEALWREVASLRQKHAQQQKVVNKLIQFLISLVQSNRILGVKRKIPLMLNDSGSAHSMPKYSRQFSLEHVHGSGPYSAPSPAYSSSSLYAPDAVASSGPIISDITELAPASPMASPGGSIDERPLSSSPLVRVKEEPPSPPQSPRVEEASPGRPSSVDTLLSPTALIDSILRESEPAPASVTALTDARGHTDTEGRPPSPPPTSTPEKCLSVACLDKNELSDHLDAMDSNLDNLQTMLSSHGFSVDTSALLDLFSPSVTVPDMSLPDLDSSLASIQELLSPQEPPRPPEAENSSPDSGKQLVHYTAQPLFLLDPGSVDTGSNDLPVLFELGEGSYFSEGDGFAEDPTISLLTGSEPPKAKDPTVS
Sequence of Transcription factor Sp1 (Homo sapiens) (P08047 whole entry, looked up): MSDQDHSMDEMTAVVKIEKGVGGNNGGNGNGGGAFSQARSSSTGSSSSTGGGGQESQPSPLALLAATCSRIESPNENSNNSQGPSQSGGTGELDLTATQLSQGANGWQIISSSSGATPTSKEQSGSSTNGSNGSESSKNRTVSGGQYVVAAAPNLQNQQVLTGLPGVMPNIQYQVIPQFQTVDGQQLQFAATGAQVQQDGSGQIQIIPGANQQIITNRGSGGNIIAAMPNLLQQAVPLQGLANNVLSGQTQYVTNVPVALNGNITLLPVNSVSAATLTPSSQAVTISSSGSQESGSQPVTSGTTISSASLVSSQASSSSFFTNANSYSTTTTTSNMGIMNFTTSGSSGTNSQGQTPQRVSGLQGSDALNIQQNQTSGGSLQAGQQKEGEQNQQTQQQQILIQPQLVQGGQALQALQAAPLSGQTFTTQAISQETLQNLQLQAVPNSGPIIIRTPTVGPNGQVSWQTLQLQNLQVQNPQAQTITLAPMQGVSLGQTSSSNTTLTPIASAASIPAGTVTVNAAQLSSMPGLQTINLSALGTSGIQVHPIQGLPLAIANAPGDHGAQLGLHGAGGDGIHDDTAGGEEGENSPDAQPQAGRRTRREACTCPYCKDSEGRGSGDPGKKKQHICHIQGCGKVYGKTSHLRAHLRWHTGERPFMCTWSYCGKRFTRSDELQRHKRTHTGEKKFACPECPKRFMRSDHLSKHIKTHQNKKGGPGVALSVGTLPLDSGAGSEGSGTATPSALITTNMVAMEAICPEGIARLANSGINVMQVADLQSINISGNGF
Sequence of Hepatocyte nuclear factor 6 (Homo sapiens) (Q9UBC0 whole entry, looked up, the tested form may be a part): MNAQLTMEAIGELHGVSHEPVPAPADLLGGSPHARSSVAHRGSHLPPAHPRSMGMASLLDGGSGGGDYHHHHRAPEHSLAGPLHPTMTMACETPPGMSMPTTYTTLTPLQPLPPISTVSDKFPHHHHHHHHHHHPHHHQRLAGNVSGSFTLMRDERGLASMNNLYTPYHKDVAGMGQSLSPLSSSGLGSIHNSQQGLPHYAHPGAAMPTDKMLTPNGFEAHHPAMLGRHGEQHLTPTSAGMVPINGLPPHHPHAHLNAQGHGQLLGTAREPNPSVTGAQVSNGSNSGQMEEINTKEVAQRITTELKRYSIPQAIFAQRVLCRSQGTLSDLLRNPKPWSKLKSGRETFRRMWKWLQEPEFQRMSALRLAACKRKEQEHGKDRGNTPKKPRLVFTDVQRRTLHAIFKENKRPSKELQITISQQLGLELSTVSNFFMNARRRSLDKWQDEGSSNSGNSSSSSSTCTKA
Sequence of Bile acid receptor (Homo sapiens) (Q96RI1 whole entry, looked up): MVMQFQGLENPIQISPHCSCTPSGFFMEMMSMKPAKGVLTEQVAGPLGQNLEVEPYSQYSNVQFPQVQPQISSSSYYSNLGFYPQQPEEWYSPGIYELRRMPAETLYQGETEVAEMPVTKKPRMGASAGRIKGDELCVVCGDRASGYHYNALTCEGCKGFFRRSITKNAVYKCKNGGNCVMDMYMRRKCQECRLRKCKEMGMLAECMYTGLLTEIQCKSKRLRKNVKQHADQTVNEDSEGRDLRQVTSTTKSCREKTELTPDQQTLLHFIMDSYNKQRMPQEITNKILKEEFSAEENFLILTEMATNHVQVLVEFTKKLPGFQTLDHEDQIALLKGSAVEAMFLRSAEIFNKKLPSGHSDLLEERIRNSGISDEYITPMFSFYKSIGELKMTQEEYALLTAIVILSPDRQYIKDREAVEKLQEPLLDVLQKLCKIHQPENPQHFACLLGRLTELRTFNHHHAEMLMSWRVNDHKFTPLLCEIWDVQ
Sequence of Signal transducer and activator of transcription 3 (Homo sapiens) (P40763 whole entry, looked up): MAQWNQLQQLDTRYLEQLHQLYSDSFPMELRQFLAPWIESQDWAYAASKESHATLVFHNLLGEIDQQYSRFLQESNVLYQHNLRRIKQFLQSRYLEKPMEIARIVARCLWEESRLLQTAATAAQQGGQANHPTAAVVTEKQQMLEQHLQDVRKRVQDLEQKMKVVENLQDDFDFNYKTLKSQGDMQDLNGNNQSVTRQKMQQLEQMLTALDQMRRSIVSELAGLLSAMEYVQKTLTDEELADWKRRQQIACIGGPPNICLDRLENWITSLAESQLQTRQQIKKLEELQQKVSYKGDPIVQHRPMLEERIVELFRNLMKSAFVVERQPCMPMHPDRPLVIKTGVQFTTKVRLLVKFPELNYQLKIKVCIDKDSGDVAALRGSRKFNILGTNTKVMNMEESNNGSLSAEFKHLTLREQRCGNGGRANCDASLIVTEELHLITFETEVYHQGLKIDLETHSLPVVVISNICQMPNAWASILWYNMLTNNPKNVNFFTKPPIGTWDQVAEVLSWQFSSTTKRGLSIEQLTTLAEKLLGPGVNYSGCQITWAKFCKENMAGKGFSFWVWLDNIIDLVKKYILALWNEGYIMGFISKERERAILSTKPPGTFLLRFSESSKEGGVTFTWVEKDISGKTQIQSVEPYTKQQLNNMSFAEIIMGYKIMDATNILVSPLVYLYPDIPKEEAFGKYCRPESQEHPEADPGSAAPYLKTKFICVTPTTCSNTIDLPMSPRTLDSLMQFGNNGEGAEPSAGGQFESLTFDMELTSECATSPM
Sequence of Paired box protein Pax-6 (Homo sapiens) (P26367 whole entry, looked up): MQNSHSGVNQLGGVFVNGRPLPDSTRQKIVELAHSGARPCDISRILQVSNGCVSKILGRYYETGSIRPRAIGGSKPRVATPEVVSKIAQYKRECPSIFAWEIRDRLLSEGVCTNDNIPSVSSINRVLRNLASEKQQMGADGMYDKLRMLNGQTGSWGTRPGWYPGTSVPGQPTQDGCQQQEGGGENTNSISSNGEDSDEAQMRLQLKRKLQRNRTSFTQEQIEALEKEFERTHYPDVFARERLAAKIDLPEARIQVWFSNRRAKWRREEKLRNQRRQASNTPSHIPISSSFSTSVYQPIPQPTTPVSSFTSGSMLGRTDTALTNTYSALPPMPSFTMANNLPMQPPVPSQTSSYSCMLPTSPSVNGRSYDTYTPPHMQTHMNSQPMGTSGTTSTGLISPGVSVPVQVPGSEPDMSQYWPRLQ

In the case of `CCC(C)N` (stereo unspecified), the outcome in experiment [1], in [2], in experiment [3], in experiment [4], in [5] and in [6] was inactive. In addition, the call in experiment [7], in [8], in experiment [9], in [10], in [11] and in experiment [13] was inactive. Further, the call in experiment [14], in experiment [15], in experiment [16], in [17], in [18] and in experiment [19] was inactive. Further, the AC50 in experiment [12] was 47.5 µM (active).

On to `CCCCCCCCC(CO)CCCCCC` (stereo unspecified), for which the compound was classed as inactive in experiment [1], in experiment [2], in [4], in experiment [5], in [6] and in experiment [7]. For the same compound, the outcome in experiment [9], in experiment [11], in experiment [12], in experiment [14], in experiment [15] and in experiment [16] was inactive. Also, the compound was classed as inactive in experiment [17] and in experiment [19]. For the same compound, the AC50 in experiment [3] is 126 µM (active); in experiment [8], 172 µM (active); in [10], 158 µM (active); in experiment [20], 166 µM (active); in [18], 133 µM (active).

Turning to `C=CC(=O)NC(C)(C)C`, the result in [1], in experiment [3], in experiment [4], in experiment [5], in experiment [6] and in [7] was inactive. In addition, the outcome in experiment [8], in experiment [9], in [10], in experiment [20], in experiment [11] and in [14] was inactive. Further, the outcome in experiment [15], in experiment [16] and in [18] was inactive. In addition, the figures for the AC50 in experiment [2] and in experiment [12] were 27.5 µM (active) and 26.9 µM (active), respectively.

Consider `[Cl][Sc]([Cl])[Cl]`, for which the compound was classed as inactive in [1], in [2], in experiment [3], in [4], in experiment [5] and in experiment [6]. Further, the result in [7], in [8], in experiment [9], in [10], in [20] and in experiment [12] was inactive. Also, the outcome in experiment [15], in experiment [16], in experiment [18] and in experiment [19] was inactive.

A word on the AC50: it is the concentration at which the activity in the assay is half-maximal.

The record behind these values is PubChem BioAssay (EPA / NIEHS).
